Assay results as given in PubChem BioAssay (NCI).
This is part of a sample that, as a whole, favours compounds with a hit. Of some 83,000 tested, about 20% had one in any assay.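 How to read the values: 0–100, growth inhibition (40 = 60% inhibited); 0, no net growth; -100 to 0, cell death (-40 = 40% of starting cells died; -100 = all dead).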

What was measured:
Test in all cases: NCI-60 one-dose screen, 48 h (100 = growth as untreated, 0 = no growth, -100 = all killed); active = growth percent below 10; inactive = the rest
[1] = test system: NCI-H226 lung; settings: 10 µM unless noted
[2] = test system: NCI-H322M lung; settings: 10 µM unless noted
[3] = test system: HOP-62 NSCLC; settings: 10 µM unless noted
[4] = test system: K-562 leukemia; settings: 10 µM unless noted
[5] = test system: SF-295 CNS; settings: 10 µM unless noted
[6] = test system: SNB-19 CNS; settings: 10 µM unless noted
[7] = test system: SK-MEL-5 melanoma; settings: 10 µM unless noted
[8] = test system: LOX IMVI melanoma; settings: 10 µM unless noted
[9] = test system: EKVX NSCLC; settings: 10 µM unless noted
[10] = test system: TK-10 renal; settings: 10 µM unless noted
[11] = test system: MOLT-4 leukemia; settings: 10 µM
[12] = test system: SR leukemia; settings: 10 µM
[13] = test system: RPMI-8226 leukemia; settings: 10 µM unless noted
[14] = test system: HOP-92 NSCLC; settings: 10 µM unless noted
[15] = test system: NCI-H522 lung; settings: 10 µM unless noted
[16] = test system: HCT-15 colon; settings: 10 µM
[17] = test system: CCRF-CEM leukemia; settings: 10 µM unless noted
[18] = test system: IGROV1 ovarian; settings: 10 µM
[19] = test system: HCC-2998 colon; settings: 10 µM unless noted

Measured: growth

N#[N+]c1cnc([O-])[nH]c1=O
inactive: [1] 88% | [2] 98.9% | [3] 105% | [4] 76% | [5] 105% | [6] 97.8% | [7] 97% | [8] 85.2% | [9] 114% | [10] 92.6% | [11] 91% | [12] 64.8% | [13] 60.2%

C#CC1(O)CCC2(C)C(CCC3C4CCC(=O)C4(C)CCC32)C1 (configuration not stated)
inactive: [1] 86.4% | [3] 94.3% | [14] 86.1% | [15] 86.9% | [4] 92.6% | [5] 94.1% | [16] 97.5% | [6] 95% | [7] 96.2% | [8] 96.6% | [9] 89.3% | [17] 91.2% | [11] 97.3% | [12] 94.5% | [13] 83.7% | [18] 104% | [19] 106%

C[CH2][Pb]([CH2]C)([CH2]C)[O]C(=O)c1ccc(N)cc1
inactive: [1] 87.5% | [2] 79.6% | [3] 89.3% | [4] 38.6% | [5] 91.2% | [16] 66.1% | [7] 39% | [8] 68.5% | [11] 60.5% | [13] 59.1% | [18] 61.9% | [19] 67.5%

Nc1c(Br)cc([N+](=O)[O-])cc1[N+](=O)[O-]
inactive: [1] 92.9% | [3] 117% | [14] 120% | [15] 105% | [4] 104% | [5] 105% | [16] 114% | [6] 102% | [8] 103% | [9] 93.6% | [10] 114% | [17] 118% | [11] 97.2% | [12] 111% | [13] 105%
